Rows were chosen to be rich in hits. Some 7.4% of all compounds tested hit in one or more screens of this group.
Rab9 promoter act: qHTS Assay for Rab9 Promoter Activators; 2.8% of 320,000 active; Potency, µM (series often up to 9.22 µM), without a hit: at the highest dose activation, negative = inhibition, usual class: activators; Huh7 Rab9 promoter-luciferase reporter, luminescence, 24 h; further: % of control where 0% means no effect; nearly all actives have a fitted effect of over 60% in size
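Huh7 reporter line, Rab9 promoter upstream of luciferase. Compound exposure 24 h at 37 °C in reduced-serum medium with 10% FBS. Read-out: luminescence.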
NPC1 promoter act: qHTS Assay for NPC1 Promoter Activators | AID 485313, 2010 | Huh7 NPC1 promoter luciferase reporter, 24 h | Potency, µM (top dose mostly 9.22 µM), inactives show at the highest dose activation, most hits filed as activators | 2.4% of 320,000 active; further: % of control where 0% means no effect; nearly all actives have a fitted effect of over 60% in size
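Luminescence read-out of NPC1 promoter-driven luciferase in stably transfected Huh7 cells; compounds delivered in DMSO and left 24 h at 37C, 5% CO2, qHTS titration format.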
FLuc counter: qHTS profiling assay for firefly luciferase inhibitor/activator using purifed enzyme and Km concentrations of substrates (counterscreen for miR-21 project) | Luciferin 4-monooxygenase (Photinus pyralis), P08659 | purified FLuc, Km substrates, luminescence inhibition | Potency, µM (highest dose often 57.5 µM), without a hit: top-dose activity change, negative = inhibition, hits mostly inhibitors | 6.9% of 360,000 active | AID 588342, 2011;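 further: plate controls were vehicle for no effect and reference inhibitor for full effect; nearly all actives have a fitted effect of over 55% in size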
Target sequence (P08659 whole entry, looked up): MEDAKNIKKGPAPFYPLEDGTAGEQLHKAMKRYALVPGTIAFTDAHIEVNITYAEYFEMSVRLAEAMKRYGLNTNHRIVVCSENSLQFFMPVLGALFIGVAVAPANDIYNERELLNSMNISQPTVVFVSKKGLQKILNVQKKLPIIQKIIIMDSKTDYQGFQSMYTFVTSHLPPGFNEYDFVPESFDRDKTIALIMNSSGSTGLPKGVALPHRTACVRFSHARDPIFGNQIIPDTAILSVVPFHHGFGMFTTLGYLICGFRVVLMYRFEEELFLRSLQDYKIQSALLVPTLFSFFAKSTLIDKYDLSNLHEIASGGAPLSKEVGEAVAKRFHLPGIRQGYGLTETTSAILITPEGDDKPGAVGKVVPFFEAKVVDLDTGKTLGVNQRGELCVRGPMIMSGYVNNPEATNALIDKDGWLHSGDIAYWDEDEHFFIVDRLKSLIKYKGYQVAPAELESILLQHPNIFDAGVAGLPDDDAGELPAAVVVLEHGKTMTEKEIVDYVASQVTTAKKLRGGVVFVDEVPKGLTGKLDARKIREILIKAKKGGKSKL
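Purified P. pyralis luciferase (10nM final) with 10uM D-luciferin and 10uM ATP (Km levels) in 50mM Tris acetate pH 7.5, 10mM Mg acetate, 0.01% Tween-20, 0.05% BSA; qHTS 6-point titration, ~60 µM downward; luminescence read.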
SMN2 splice up: qHTS Assay for Enhancers of SMN2 Splice Variant Expression; AID 1458, 2008; Potency, µM (highest dose often 46.1 µM), inactives show at the top dose activity change, positive = activation, actives largely listed as activators; 2.8% of 210,000 active; HEK293 SMN2-luciferase splicing reporter, luminescence, 30-36 h; further: % of control where 0% means no effect; nearly all actives have a fitted effect of over 55% in size
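HEK293 cells carry an SMN2 […]–luciferase reporter in which exon 7 inclusion puts luciferase in frame. Cells were plated 10-12 h before compound addition, then incubated 30-36 h at 37C. ONE-Glo luminescence was read; sodium butyrate at 4.5 mM final served as control.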
ELG1 genotox: qHTS screen for small molecules that induce genotoxicity in human embryonic kidney (HEK293T) cells expressing luciferase-tagged ELG1; HEK293T ELG1-luciferase reporter, luminescence, 16 h; Potency, µM (highest dose often 46 µM), inactives show at the highest dose activity change, positive = activation, hits mostly activators; 1.3% of 330,000 active; AID 504466, 2011; further: % of control where 0% means no effect; nearly all actives have a fitted effect of over 60% in size
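After overnight (16 hr) compound treatment at 37 °C, ELG1-luciferase HEK293T cells were lysed with ONE-Glo; luminescence quantified 30 min later at room temperature.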
Luc counter: Counterscreen for Luciferase (Kinase-Glo TM) Inhibition | 0.28% of 200,000 active | Luciferin 4-monooxygenase (Photuris pensylvanica), Q27757 | Potency, µM (doses to about 38.3 µM), inactives show top-dose activity change, negative = inhibition, actives largely listed as inhibitors | AID 1379, 2008 | Kinase-Glo luciferase, ATP luminescence, 8 min; further: on the % scale 0 is the no-effect control and ±100 the full control effect; nearly all actives have a fitted effect of over 60% in size
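Kinase-Glo luciferase light output from ATP and luciferin was measured with 10 uM ATP, within the enzyme's linear range. Buffer: 50 mM imidazole pH 7.2, 50 mM KCl, 7 mM MgCl2, 0.01% Tween 20, 0.05% BSA; luminescence read after 8 min at ambient temperature.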
The depositor's hits bear a star; ? = inconclusive; / = no result shown; [ ] = dose if it differs, or a comment. The call rests on the fitted dose curve; in most records, active means well fitted curve in the direction sought with a large enough effect; inconclusive means small, poorly fitted or top-dose-only effect, or another doubt; inactive means no such curve, though single readings can be large; an effect the other way counts as inactive or inconclusive. Potency means the concentration at half of the fitted maximal effect.

SMILES	Rab9 promoter act	NPC1 promoter act	FLuc counter	SMN2 splice up	ELG1 genotox	Luc counter
COc1ccc(C2=CC(c3cc(Br)ccc3F)n3c(nc4ccccc43)N2)cc1 (configuration not stated)	/	/	4.26µM*	/	/	/
N#Cc1ccccc1Sc1ccccc1N	1.2%	-2.3%	-17.3%	1.9%	1.3%	2.1%
Cc1ccc(NC2Sc3ccccc3NC2=O)cc1 (configuration not stated)	1.41µM*	3.98µM*	2.13µM*	11.2µM*	?	0.6%
O=C(/C=C/c1ccccc1)N1CCC(Cc2ccccc2)CC1	29.6%	23.5%	15.1µM*	/	10.8%	/
COc1ccc2nc(C)c3cc(C)oc3c2c1	-13.8%	-2.7%	-1.8%	-12.8%	-3.8%	0.4%
COc1ccc(CCNC(=O)NC23CC4CC(CC(C4)C2)C3)cc1	19.5%	19.0%	?	-18.3%	8.6%	-1.6%
O=C(O)COc1ccc(C(=O)Cc2ccc3c(c2)OCCCO3)c(O)c1	-3.0%	-2.9%	26.9µM*	-21.8%	-2.8%	-4.2%
Cc1cccc(CNC(=O)C2CCN(S(=O)(=O)c3ccc4c(c3)CCCN4C(=O)C3CCC3)CC2)c1	/	/	3.7%	/	/	/
O=C(CSc1nc2ccccc2o1)c1ccccc1	?	?	10.7µM*	17.2%	11.1%	-3.8%
O=C1CCCc2cc(S(=O)(=O)N3CCCC(C(=O)Nc4ccc(F)c(Cl)c4)C3)ccc2N1 (configuration not stated)	/	/	-10.9%	/	/	/
COC(=O)COc1ccc2c(-c3ccc(OC)cc3)cc(=O)oc2c1	-3.0%	-0.7%	?	-10.5%	0.9%	-3.0%
COc1ccc(CNC(=O)CCc2nc3cccnc3n2Cc2ccccc2)cc1	/	/	-6.9%	2.1%	/	/
Cc1ccc(-c2cc(C(=O)Oc3ccccc3)c3cc(C)ccc3n2)cc1	/	/	21.3µM*	0.0%	/	/
COc1ccccc1C(=O)NNC(=O)c1cccc([N+](=O)[O-])c1	?	10.7%	19µM*	?	?	2.8%
CC(/C=N/NC(=O)Cc1cc(=O)[nH][nH]1)=C\c1ccccc1	-11.3%	-2.6%	15.1µM*	-12.7%	2.0%	-6.6%
COc1ccc(-c2nn(-c3ccccc3)cc2C#N)cc1	3.55µM*	?	5.36µM*	-1.7%	?	2.3%
O=C(CSc1nnc(NCc2ccccc2)s1)c1ccco1	9.9%	17.3%	15.1µM*	9.2%	4.9%	-2.4%
COc1ccc(CNC(=O)c2cc3cccc4c3n2CC(C)S4)cc1OC (configuration not stated)	/	/	-13.6%	/	/	/
COc1cc(NC(=O)CSc2ccc(-c3sc(-c4ccccc4)nc3C)nn2)cc(OC)c1	/	/	2.2%	/	/	/
Cc1cc(C)cc(NC(=O)C(=O)NC(C)c2ccccc2)c1 (configuration not stated)	/	/	4.9%	-15.7%	/	/
CCC(=O)n1nc(-c2ccc(Cl)cc2)nc1SC	?	28.3%	?	12.6µM*	?	-2.8%
CN1CCc2c(sc3c2C(=O)NC(c2ccc(C(C)(C)C)cc2)N3)C1 (configuration not stated)	/	/	?	6.3%	/	/
COc1ccc(NC(=O)Nc2nnc(C)s2)cc1	/	/	16.9µM*	21.4%	/	/
CCCC/C=C/C(NC(=O)OCc1ccccc1Cl)c1ccccc1 (configuration not stated)	/	/	/	-1.8%	/	-2.0%
Clc1ccc(-c2nc(Cc3ccccc3Cl)no2)cc1	22.9%	13.5%	15.1µM*	0.1%	11.2%	-4.8%
SMILES	Rab9 promoter act	NPC1 promoter act	FLuc counter	SMN2 splice up	ELG1 genotox	Luc counter
CC(C)(C)N=Cc1cc(-c2ccccc2)sc1O	2.24µM*	2.82µM*	5.36µM*	22.4%	9.2µM*	17.1%
Cc1cc(C)c(C(=O)COC(=O)CCn2c(C)csc2=O)cc1C	?	15.7%	4.78µM*	/	9.9%	/
C=Cc1ccc(N=Cc2c(O)ccc3ccccc23)cc1	-2.6%	-3.3%	19µM*	/	-2.1%	/
CN(CCC#N)c1ccc(/C=C(\C#N)c2ccccn2)cc1	0.501µM*	0.501µM*	1.51µM*	1µM*	0.651µM*	?
COc1ccc2c(c1)Cc1sc(NC(=O)c3cccs3)nc1-2	2.82µM*	3.98µM*	?	?	?	-21.5%
CCc1ccccc1NC(=O)CSc1nncn2c1cc1oc(C)cc12	/	/	-13.2%	/	/	/
CC1=NN(c2ccc(S(=O)(=O)O)cc2)C(=O)/C1=C\c1ccc(Cl)cc1	/	/	/	-0.8%[9.22 µM]	/	-2.8%[7.66 µM]
CCCOc1cccc(C(=O)Nc2cccc(NC(=O)c3ccco3)c2)c1	-5.6%	-3.4%	16.9µM*	7.7%	-3.3%	-0.1%
O=C(c1ccc(-c2ccccc2Cl)o1)N1CCCC(C(F)(F)F)C1 (configuration not stated)	?	29.4%	13.5µM*	/	?	/
NC(=O)C1CCN(c2ncnc3c2cnn3-c2ccccc2)CC1	/	/	-17.0%	/	/	/
O=C(c1cc(-c2ccncc2)nc2ccccc12)N1CCOCC1	2.6%	-8.8%	-1.5%	/	-3.5%	/
COc1ccc2cc(C(N)=O)c(=Nc3ccccc3)oc2c1	1.58µM*	3.55µM*	0.5%	-12.8%	?	5.5%
O=C1CC(c2nnc(Cc3ccccc3Cl)o2)CN1c1ccccc1 (configuration not stated)	/	/	-3.3%	-10.0%	/	/
CCC(=O)NC1=C(Nc2ccc(N)cc2)C(=O)c2ccccc2C1=O	2.82µM*	27.2%	26.9µM*	/	14.0%	/
C[Si](C)(C/C=C/CC[C@H](O)C1=CCCCC1=O)c1ccccc1	/	/	/	1.6%	/	-2.0%
Cc1ccc(CNC(=O)c2ccc(Cn3cc(-c4ccc(C)cc4)nc3-c3ccncc3)cc2)cc1	2.82µM*	?	10.7µM*	/	?	/
CC(C)(C)c1ccc(-c2nc(C#N)c(NCc3cccnc3)o2)cc1	?	9.7%	10.7µM*	-17.9%	?	2.9%
COc1ccc(OCc2cc(C(=O)N3CCN(CC(=O)N(C)C)CC3)no2)c(Cl)c1	8.2%	-1.4%	-18.9%	/	6.0%	/
COc1ccc(NC(=O)c2oc3ccccc3c2NC(=O)c2ccc3c(c2)OCO3)cc1	16.3%	12.0%	9.53µM*	23.5%	1.5%	-8.4%
COc1ccc(/C=C2\SC(=N)N(c3nccs3)C2=O)cc1OC	-0.2%	-3.1%	2.13µM*	-23.3%	?	1.8%
O=C(NCc1ccco1)C1OCCc2ccccc21 (configuration not stated)	-3.0%	-2.4%	-0.4%	-6.9%	-1.1%	-0.1%
O=C(O)C(=O)/C(=C\c1cccc(Cl)c1)c1ccc2ccccc2n1	-0.3%	4.1%	?	11.2µM*	?	0.9%

Screening results (PubChem)
